Laboratory results: PubChem BioAssay (NCI)
This is part of a sample that, as a whole, favours compounds with a hit. Of some 79,000 tested, about 15% had one in any assay. Rule as the data show it: active = growth inhibition above about 70%; inactive = the rest.

How the values were obtained:
[1] = NCI Yeast Anticancer Drug Screen. Data for the rad50 strain (AID 155);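 also: 0% = growth of vehicle-only cultures of the same strain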; conditions: S. cerevisiae rad50 strain growth inhibition; at 50.0 µM; hits give high values
Outline: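 Relative growth inhibition (compound vs vehicle) was measured in yeast with a defined repair-gene alteration.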

[2] = NCI Yeast Anticancer Drug Screen. Data for the mec2-1 strain (AID 157); conditions: S. cerevisiae mec2-1 strain, at 50.0 µM, hits give high values
Outline: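 Vehicle-treated cultures served as reference for growth inhibition of compound-exposed mec2-1 yeast.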

[3] = NCI Yeast Anticancer Drug Screen. Data for the sgs1 mgt1 strain (AID 161);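 also: 0% = growth of cultures given vehicle only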; conditions: S. cerevisiae sgs1 mgt1 strain, at 50.0 µM, hits give high values
Outline: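 Read-out: growth inhibition vs vehicle controls. Cells: mutant yeast strain deficient in DNA damage repair.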

[4] = NCI Yeast Anticancer Drug Screen. Data for the cln2 rad14 strain (AID 165);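 also: 0% = growth equal to vehicle treated cultures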; conditions: S. cerevisiae cln2 rad14 strain, at 50.0 µM, hits give high values
Outline: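 Each compound was tested on cln2 rad14 yeast. Inhibition of growth was calculated against vehicle-exposed controls.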

[5] = NCI Yeast Anticancer Drug Screen. Data for the bub3 strain (AID 167); conditions: S. cerevisiae bub3 mutant strain, at 50.0 µM, hits give high values
Outline: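 Screening used yeast with an engineered genetic alteration affecting cell cycle control. Compound-exposed cultures were compared with vehicle cultures, and reduced growth was taken as inhibition.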

[6] = NCI Yeast Anticancer Drug Screen. Data for the mlh1 rad18 strain (AID 175); conditions: S. cerevisiae mlh1 rad18 strain growth inhibition; at 50.0 µM; hits give high values
Outline: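 Vehicle-treated cultures served as the reference for growth inhibition in a yeast strain carrying DNA damage repair alterations exposed to each compound.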

Measured: growth inhibition

O=c1[nH]c(=O)n(C2CC(O)C(CO)O2)cc1C#Cc1ccc(C(F)(F)F)cc1 (stereo not given)
inactive: [1] 13.1% | [2] -3.4% | [3] 5% | [4] -2.45% | [5] 19.2% | [6] -13.7%

CC(C)(C)C(Br)CC(N)=O (stereo not given)
inactive: [1] 22.1% | [2] 1.55% | [3] 2% | [4] 4.3% | [5] -6.95% | [6] -6.85%

O=S(=O)(O)C(CO)c1ccccc1 (stereo not given) (tested in a mixture with another compound)
inactive: [1] 5.75% | [2] 1.5% | [3] -12.9% | [4] -31.2% | [5] -28.7% | [6] 0.9%

Cn1nnc2c(C(N)=O)ncn2c1=O
inactive: [1] -11.4% | [2] -18.5% | [3] -28.5% | [4] -25.2% | [5] -26.6% | [6] -77%

Nc1nc2c(ccc3ccccc32)[nH]1
inactive: [1] -19.8% | [2] 6.8% | [3] 8.4% | [4] 6.5% | [5] 10.3% | [6] 21.6%

CCOC(=O)Oc1ccc(C(=O)NCCC(C)C)cc1OCC
inactive: [1] -11.8% | [2] -10.3% | [3] -8.1% | [4] -69.2% | [5] 25.8% | [6] -6.8%

CC12CC(C/C1=N/O)C(C)(C)C2 (stereo not given)
inactive: [1] -4.3% | [2] 16.4% | [3] 1.55% | [4] 15.7% | [5] -7.65% | [6] 9.6%

CC1=NN(c2nc(N)nc(CN3CCOCC3)n2)C(C)(C)C1
inactive: [1] 30.1% | [2] 3.5% | [3] 17.4% | [4] 20.6% | [5] 5.75% | [6] -2.05%

COC(=O)C#Cc1cccc(OC)c1OC
inactive: [1] 22.1% | [2] 14.9% | [3] 22.9% | [4] -31.2% | [5] 12.3% | [6] 10.2%

COc1ccc(C#CC(O)C(F)(F)F)cc1 (stereo not given)
inactive: [1] -7.9% | [2] -20.4% | [3] -8.35% | [4] -18.4% | [5] -46% | [6] -11.5%

CC(=O)c1nc2ccccc2n1CC(=O)c1ccc(Cl)cc1
inactive: [1] -9.25% | [2] 11.3% | [3] 18.9% | [4] 12.6% | [5] 43.7% | [6] -3.55%

Cc1ccc2c(c1)P(=O)(O)c1cc(C)ccc1O2
inactive: [1] -45.4% | [2] -13.2% | [3] 23.6% | [4] 3.2% | [5] -9.6% | [6] -8.55%

CC(=O)N(c1ccc(NC(=O)c2ccc(N3C(=O)c4ccccc4C3=O)cc2[N+](=O)[O-])cc1)c1cc[n+](C)cc1
inactive: [1] -13.8% | [2] 2.3% | [3] -1% | [4] 9.35% | [5] -5.1% | [6] 3.75%

COc1cccc(Br)c1OC
inactive: [1] -5.4% | [2] 1.2% | [3] 20.8% | [4] 38.6% | [5] 31.9% | [6] -3.1%

N#CSCC(Cl)=CCl (mixture of isomers)
inactive: [1] 2.95% | [2] 0.95% | [3] -4.4% | [4] 12.5% | [5] 0.5% | [6] -19.6%

COC(CCl)OC
inactive: [1] 3.75% | [2] -18.6% | [3] 15.8% | [4] 10.3% | [5] -9.7% | [6] 2.6%

COC(=O)/C(C#N)=C\N1CCNC1=S
inactive: [1] -54.8% | [2] -62.8% | [3] -35.9% | [4] -15.9% | [5] -10.4% | [6] -19.5%

Cc1ccc(/C=c2\cc3oc(=O)c4cccc(c4-3)c2=O)cc1
inactive: [1] -5.3% | [2] 18.1% | [3] 58.6% | [4] 23.6% | [5] 44% | [6] 19.1%

Cc1cc(C)c2c(c1)C(=O)c1ccccc1C2=O
inactive: [1] 42.6% | [2] 47.1% | [3] 47.4% | [4] 38% | [5] 30.9% | [6] 58.8%

C[C@@H]1C(N2CCCC2)=CC(=O)OC1c1ccccc1 (stereo not given in full)
inactive: [1] -3.65% | [2] -11.1% | [3] 11.3% | [4] -6.4% | [5] -1.3% | [6] 1.95%
